# Shown are actives, neighbours in structure and some others; about 7.5% of the full set was active somewhere.
# HCV inhibitor = blocks hepatitis C virus | Potency, µM (top dose mostly 41.8 µM), for the others: top-dose activity change, negative = inhibition, hits mostly inhibitors | hit rate 3.4% among 340,000 | Huh7.5.1 HCVcc-Cre infection, luciferase reporter, 44 h; note: potency is the fitted concentration of half-maximal effect
#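 Antiviral activity was scored by luciferase reporter output from cells infected with HCVcc-Cre (~0.5 moi) in presence of compound, 44 h infection period, cells seeded 1,000/well 4 h prior.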
# Vaccinia mCherry = vaccinia inhibition (mCherry reporter) | Vaccinia virus mCherry reporter infection, fluorescence | Potency, µM (top dose mostly 36.5 µM), inactives show top-dose activity change, negative = inhibition, usual class: inhibitors | hit rate 0.63% among 310,000 | AID 720579; calls by dose curve; tested in A549 cells; note: potency is the fitted concentration of half-maximal effect; nearly all actives have a fitted effect of over 35% in size
# FMDV inh = foot and mouth disease virus antiviral activity; AID 1159524; hit rate 1.2% among 410,000; Potency, µM (top dose mostly 57.9 µM), for inactives: top-dose activity change, negative = inhibition, hits mostly inhibitors; FMDV antiviral cell-based qHTS; calls by dose curve; tested in HEK293T cells; note: read-out not given here; potency is the fitted concentration of half-maximal effect; nearly all actives have a fitted effect of over 45% in size
# HCMV inh = inhibitors of human cytomegalovirus. activity change, negative = inhibition, % at 57.5 µM. hit rate 4.5% among 410,000. HFF cells, HCMV-luciferase reporter, 72 h; active compounds read low. AID 1259415; in the data active = activity change below about -60%; inconclusive = no clear call, values can overlap the other calls; inactive = above about -39%
#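 Inhibition of viral replication was scored as loss of reporter luminescence in HFFs infected with HCMV-luciferase (MOI 1 PFU/cell) for 72 h; compounds tested at 2 doses, normalized to buffer and Salinomycin controls.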
# VACV Venus inh = inhibitors of vaccinia virus (Venus reporter); Vaccinia virus Venus reporter expression, fluorescence; Potency, µM (top dose mostly 36.5 µM), for the others: top-dose activity change, negative = inhibition, most hits filed as inhibitors; hit rate 0.46% among 330,000; calls by dose curve; tested in A549 cells; note: potency is the fitted concentration of half-maximal effect; nearly all actives have a fitted effect of over 30% in size
# Giardia FBPA inh = blocks Giardia fructose-bisphosphate aldolase activity; A8B2U2; purified Giardia FBPA; Potency, µM (highest dose often 59.6 µM), for the others: at the highest dose activity, negative = inhibition, actives largely listed as inhibitors; hit rate 0.71% among 290,000; AID 2451; note: potency is the fitted concentration of half-maximal effect; nearly all actives have a fitted effect of over 55% in size
# Target sequence (A8B2U2 whole entry, looked up): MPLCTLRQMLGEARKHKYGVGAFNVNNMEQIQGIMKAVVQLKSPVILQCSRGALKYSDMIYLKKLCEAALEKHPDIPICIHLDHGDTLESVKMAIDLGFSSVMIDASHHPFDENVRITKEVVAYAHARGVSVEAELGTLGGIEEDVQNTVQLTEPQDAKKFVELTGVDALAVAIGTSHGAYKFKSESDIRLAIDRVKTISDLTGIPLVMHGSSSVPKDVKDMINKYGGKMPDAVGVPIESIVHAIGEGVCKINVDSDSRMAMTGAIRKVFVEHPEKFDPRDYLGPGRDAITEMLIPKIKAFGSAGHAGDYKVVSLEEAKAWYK
#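 Giardia FBPA (40 nM reagent) was preincubated 10 min at RT with compound (up to 57.5 uM final), then substrate plus GAPDH/TPI/NAD/arsenate coupling system with diaphorase/resazurin was added; resorufin fluorescence (525/598 nm) was read after 20 min.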
# Numbers without * were called inactive; i = inactive; ? = inconclusive; · = no result shown; ! = a repeat was not active; [ ] = another dose, or the depositor's remark. Unless noted, calls come from the whole dose curve; as a rule, active = well fitted curve in the direction sought with a large enough effect; inconclusive = small, poorly fitted or top-dose-only effect, or another doubt; inactive = no such curve, though single readings can be large; an effect the other way counts as inactive or inconclusive. % is set by controls: 0 for no effect and ±100 for the full control effect.
SMILES,HCV inhibitor,Vaccinia mCherry,FMDV inh,HCMV inh,VACV Venus inh,Giardia FBPA inh
O=C(Nc1ccn(-c2ccccc2)n1)c1ccc(Cl)cc1,7.1µM*,i,-18%,-34,-22%,-8%
CC1(C(=O)N2CCN(c3ccc([N+](=O)[O-])cc3)CC2)CC1(Cl)Cl (centres undefined),11µM*,·,20µM*,?,·,-5%
CCOc1cc(/C=N\NC(=O)c2ccc(NC(=O)C(C)(C)C)cc2)ccc1OC(=O)c1cccc(C)c1,3.2µM*,·,8.9µM*,-11,·,-12%
CNc1cccc(-c2ccccc2CO)n1,·,i,-8%,9,4%,·
COc1cc(C(=O)Nc2ccc3c(c2)CCN3C(C)=O)cc(OC)c1OC,-29%,?,10%,-74*,-20%,3%
CCn1c(-c2ccc(-c3ccccc3)cc2)c[nH]c1=S,10µM*,i,2%,-9,-14%,4%
COc1ccc2c(c1)C(=O)N(c1ccc(C)cc1C)C(=O)C2,4%,i,-12%,?,4%,-4%
Cc1noc(C)c1COc1ccccc1C(=O)NCCc1ccccc1,3.2µM*,-13%,-16%,-16,-6%,·
Nc1nc(N)c2cc(Sc3ccc4ccccc4c3)ccc2n1,11µM*,·,?,-84*,·,1%
O=C(NCCc1ccccc1)c1ccccc1NC(=O)C1CC=CCC1C(=O)O (centres undefined),27%,i,35%,51,-10%,9%
Cc1ccc(Nc2nc(NCc3ccco3)c3ccccc3n2)cc1,3.5µM*,?,-42%,-82*,11µM*,-4%
COc1ccc(-c2nn(-c3ccccc3)cc2C(=O)O)cc1N,15%,·,-22%,1,·,1%
OCCNCc1cc(Br)ccc1OCc1ccccc1,-16%,-28%,-25%,-68*,-11%,-5%
COc1ccc(/C(C)=N/NC(=S)NCCc2ccccc2)cc1,-12%,-16%,-18%,-114*,-13%,-5%
Cc1ccc(NCc2ccccc2OCc2ccccc2F)cc1,1%,·,-19%,10,·,-11%
O=[N+]([O-])c1c(NCCCO)cc(SCc2ccco2)c2nonc12,?,-4%,0%,50,-16%,?
CN1C(=O)C(CCC(N)=O)NC1=S (centres undefined),16%,i,-11%,-30,-1%,-4%
O=C(Nc1cccc(S(=O)(=O)N2CCCCC2)c1)c1ccc(Cl)nc1,?,·,14µM*,?,·,·
CCOC(=O)N1CCN(C(=O)c2cccc(N3C(=O)NC4CC3(C)Oc3ccc(Cl)cc34)c2)CC1 (centres undefined),-14%,-5%,?,-71*,-24%,·
CC(C)CN(C(=O)c1ccc([N+](=O)[O-])s1)c1c(N)n(Cc2ccccc2)c(=O)[nH]c1=O,-11%,20µM*,-30%,-27,?,·
CC(=O)Nc1cc(-c2ccc(N3CCN(C)CC3)cc2)cn2c(-c3ccccc3)cnc12,·,-21%,-8%,-60*,-6%,·
CCOc1ccc(CC(=O)NCc2ccc3c(c2)CCN3C(C)=O)cc1OCC,·,-16%,-2%,74,-10%,·
CCCSc1nc(-c2ccccc2)[nH]c1S(=O)(=O)c1ccc(C)cc1,·,-16%,30%,-17,-17%,·
NC(Cc1ccc(Cl)cc1)c1csc(NC(=O)NCC2CCCCC2)n1 (centres undefined),·,-4%,-6%,17,10µM*,·
CCN1C(=NCc2cccc(Cl)c2)N[C@@H](c2cccc(C(F)(F)F)c2)C(C(=O)OC)=C1C,·,-15%,·,·,?,·
CC(=O)NC(c1ccc(N(C)C)cc1)c1cc(Cl)c2cccnc2c1O (centres undefined),·,3.2µM*,-24%,-100*,?,·
C/C=C\C1=C(CO)[C@H](O)[C@H]2OC2[C@@H]1O (some centres undefined),·,·,·,·,·,-1%[12.9 µM]
CCCSc1nsc(NC(=O)CCC)n1,-6%,-13%,3%,-103*,-8%,-3%
